Screens as filed in PubChem.
An excerpt weighted towards active compounds, which were near 3.5% of everything screened.
GPR151 ag: activators of human GPR151; Q8TDV0; PathHunter beta-arrestin GPR151 cells, luminescence; activation, % at 11.2 µM; 650,000 tested, 1% active; AID 1508602; in the data active = activation above about 4.9%
TEAD-YAP inh: TEAD-YAP interaction inhibition; HEK-TIYL cells, TEAD-Gal4/YAP UAS-luciferase luminescence; inhibition, % at 9.12 µM; 640,000 tested, 1.4% active; AID 1259422; in the data active = inhibition above about 32%
MITF inh: human MITF inhibition, primary screen | AlphaScreen MITF homodimerization, bead proximity signal | O75030 | 650,000 tested, 0.91% active | inhibition, % at 2.6 µM; in the data active = inhibition above about 50%
FBW7 activator: activators of human E3 ligase FBW7; Q969H0; AlphaScreen FBW7–phospho-cyclin E peptide binding, activator screen; normalized activity (activation), % at 26.1 µM; 650,000 tested, 0.13% active; AID 1259310; in the data active = normalized activity above about 1.9%;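 note: purified mutant Fbw7 with reduced substrate affinity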
Target sequence (Q969H0 whole entry, looked up): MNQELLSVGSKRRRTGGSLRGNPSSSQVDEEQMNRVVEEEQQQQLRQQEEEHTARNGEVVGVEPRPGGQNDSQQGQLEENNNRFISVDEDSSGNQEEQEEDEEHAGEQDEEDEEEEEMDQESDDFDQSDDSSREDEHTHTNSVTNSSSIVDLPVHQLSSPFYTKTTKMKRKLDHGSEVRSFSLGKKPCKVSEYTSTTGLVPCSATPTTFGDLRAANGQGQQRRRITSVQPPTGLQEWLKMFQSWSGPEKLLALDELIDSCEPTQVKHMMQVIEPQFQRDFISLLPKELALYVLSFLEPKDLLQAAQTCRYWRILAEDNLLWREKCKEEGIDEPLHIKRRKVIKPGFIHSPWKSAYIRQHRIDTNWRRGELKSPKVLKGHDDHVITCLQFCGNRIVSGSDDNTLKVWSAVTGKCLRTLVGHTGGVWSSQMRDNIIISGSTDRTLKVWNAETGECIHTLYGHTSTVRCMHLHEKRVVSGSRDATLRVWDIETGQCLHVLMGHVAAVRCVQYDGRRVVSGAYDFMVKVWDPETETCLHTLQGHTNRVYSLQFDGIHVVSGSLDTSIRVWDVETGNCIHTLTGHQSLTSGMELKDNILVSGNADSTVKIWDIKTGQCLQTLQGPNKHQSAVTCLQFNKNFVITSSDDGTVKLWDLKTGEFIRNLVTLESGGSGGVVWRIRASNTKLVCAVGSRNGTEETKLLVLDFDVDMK
MITF confirm: confirmation of human MITF inhibitors | shares compounds with MITF inh | AlphaScreen MITF homodimerization, biotin/His-MITF beads | inhibition, % at 2.6 µM | 4,700 tested, 16% active;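 active = inhibition above a cutoff derived from the DMSO control wells, cut at about 28% in these data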;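 note: inhibitors lower the bead chemiluminescence by keeping MITF from dimerizing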
AlphaScreen intf2: counter-screen: compounds optically interfering with AlphaScreen. LysRS AlphaScreen counterscreen, signal interference, triplicate. 4,700 tested, 7.6% active. shares compounds with MITF inh. inhibition, % at 2.6 µM;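 active = inhibition above a cutoff derived from the DMSO control wells, cut at about 30% in these data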
Of the large screens only hits and unclear results are named; the others gave an inactive call (follow-up assays come after a bar, where shown).

C/C(CC12CC3CC(CC(C3)C1)C2)=N\NC(N)=O	MITF inh 53.4 | MITF confirm inactive | AlphaScreen intf2 inactive
COc1ccc(Nc2nc(Cl)nc(Nc3ccc(C(C)C)cc3)n2)c(OC)c1	none
O=c1oc(-c2cccnc2)nn1Cc1ccc2ccccc2n1	none
O=C1CN(C(=O)c2cccs2)C(c2ccccc2)c2cc(Br)ccc2N1 (centres undefined)	none
O=[N+]([O-])c1ccc(Cl)c(S(=O)(=O)N2CCN(c3ccc(F)cc3)CC2)c1	none
CCCCC[C@H](O)/C=C/[C@@H]1[C@@H](C/C=C\CCCC(=O)NCCCCCNC(=O)CCCCC2SC[C@@H]3NC(=O)N[C@H]23)[C@@H](O)C[C@H]1O (some centres undefined)	MITF inh 124 (no result: TEAD-YAP inh, FBW7 activator) | MITF confirm 123 | AlphaScreen intf2 101
COc1ccc(CN2CCN(S(=O)(=O)c3ccc([N+](=O)[O-])cc3)CC2)cc1OCc1ccccc1	MITF inh 52 | MITF confirm inactive | AlphaScreen intf2 inactive
COCCNC(=O)C1CCN(c2nc(C)cc(C)n2)CC1	none
C=CCc1cccc(OC)c1OCCCN1CCN(C)CC1	MITF inh 78.2 | MITF confirm inactive | AlphaScreen intf2 inactive
Fc1ccc(NCc2nnc(SCCN3CCOCC3)n2-c2ccccc2)cc1	MITF inh 67 | MITF confirm inactive | AlphaScreen intf2 inactive
Cc1cc(Cl)ccc1NC(=O)C1CC(=O)NC(Nc2nc3ccccc3s2)=N1 (centres undefined)	none
OC(CNNc1c(F)c(F)cc(F)c1F)COc1ccccc1 (centres undefined)	MITF inh 58 | MITF confirm inactive | AlphaScreen intf2 inactive
OC(CNc1ccccc1)Cn1ccc2ccccc21 (centres undefined)	MITF inh 52.4 | MITF confirm inactive | AlphaScreen intf2 inactive
COc1ccccc1-c1nnc(C2CCN(C(=O)C(C)C)CC2)s1	none
CCCCn1nnnc1SCC(=O)Nc1cccc(C(C)=O)c1	MITF inh 67.9 | MITF confirm inactive | AlphaScreen intf2 inactive
CCN(CC)C(=O)C1CCCN(Cc2ccc(C(F)(F)F)cc2)C1 (centres undefined)	MITF inh 53 | MITF confirm inactive | AlphaScreen intf2 inactive
Cc1cc(C(C)(C)C)ccc1OCCOCCN1CCOCC1	MITF inh 73 | MITF confirm inactive | AlphaScreen intf2 inactive
O=C1CC(c2cccc(Cl)c2)Cc2nc(N3CCOCC3)ncc21 (centres undefined)	none
CCN1/C(=C/c2ccc3cc(C)ccc3[n+]2CC)Sc2cc(NC(C)=O)ccc21	none
O=[N+]([O-])c1ccccc1CN1CCC(N2CCCC2)CC1	MITF inh 57.0 | MITF confirm inactive | AlphaScreen intf2 inactive
COCCNCCCCOc1ccc(Cl)c(Cl)c1	MITF inh 57 | MITF confirm inactive | AlphaScreen intf2 inactive
O=C(c1ccccc1F)N1CCCC(C(=O)N2CCCC2)C1 (centres undefined)	none
COCCCNCCOCCOc1c(C)cc(Cl)cc1C	MITF inh 71 | MITF confirm inactive | AlphaScreen intf2 inactive
Cc1cccc(OCC(=O)N(C)CCc2ccccn2)c1	MITF inh 62 | MITF confirm inactive | AlphaScreen intf2 inactive
C/C=C/c1ccc(OCCCNC2CCCC2)c(OC)c1	MITF inh 51 | MITF confirm inactive | AlphaScreen intf2 inactive
COc1cc(NC(=O)c2ccc(-c3ccc(N4CCN(C)CC4)cc3)s2)cc(OC)c1OC	TEAD-YAP inh 62
Cc1ccc(NC(=O)c2sc3nc4c(c(-c5ccco5)c3c2N)CCCC4)cc1	MITF inh 51.2 | MITF confirm inactive | AlphaScreen intf2 inactive
CN(C)c1ccc(C(=O)n2nnc3ccccc32)cc1	MITF inh 61.1 | MITF confirm inactive | AlphaScreen intf2 inactive
CC(=O)N1CCN(Cc2cccc(Cl)c2Cl)CC1	none
O=C(NCC(c1ccsc1)N1CCCCCC1)c1c(F)cccc1F (centres undefined)	MITF inh 84 | MITF confirm inactive | AlphaScreen intf2 inactive
COc1ccc(CN2CCN(Cc3ccc(OC)c(OC)c3)CC2)cc1	MITF inh 74 | MITF confirm inactive | AlphaScreen intf2 inactive
Cc1ccc(Nc2nc(N3CCOCC3)c3ccccc3n2)cc1	none
COc1ccc(OC)c(CN2CCN(C(=O)C(c3ccccc3)c3ccccc3)CC2)c1	MITF inh 52 | MITF confirm inactive | AlphaScreen intf2 inactive
CC1(C)Cc2c(sc3nc(NNC(=O)c4ccccc4)[nH]c(=O)c23)CO1	MITF inh 73 | MITF confirm inactive | AlphaScreen intf2 inactive
CC(=O)c1cccc(OCC(O)CNCc2cccc(C(F)(F)F)c2)c1 (centres undefined)	MITF inh 57 | MITF confirm inactive | AlphaScreen intf2 inactive
O=C(NCc1ccccc1Cl)c1ccc(CNc2nc(=S)[nH]c3ccccc23)cc1	none
CCCCn1nnnc1SCC(=O)Nc1cccc(C)c1	none
O=C(O)Cn1cnc2sc3c(c2c1=O)CCC3	none
COC(=O)c1ccc(CN2CCN(Cc3nc4ccccc4n3Cc3ccccc3)CC2)o1	MITF inh 67.2 | MITF confirm inactive | AlphaScreen intf2 inactive
CC(NS(=O)(=O)/C=C/c1ccccc1)C(=O)O (centres undefined)	none
CNC(=O)CSc1nnc(-c2cccnc2)n1CCc1ccccc1	none
CN(C)c1ccc(/C=N/NC(=O)CNC(=O)c2ccccc2Br)cc1	none
CCN1CCN(c2nc3ccc(OC(=O)COc4ccccc4)cc3s2)CC1	none
COc1cccc(C=O)c1OCCCCN1CCN(C)CC1	MITF inh 65.8 | MITF confirm inactive | AlphaScreen intf2 inactive
O=C(C1CCCN(Cc2ccc(Br)cc2)C1)N1CCCCC1 (centres undefined)	MITF inh 60 | MITF confirm inactive | AlphaScreen intf2 inactive
Cc1ccccc1-c1ccc(N2CCN(C(=O)C3CCN(S(C)(=O)=O)CC3)CC2)nn1	none
Cc1ccc(NC(=S)NC(=O)c2cccnc2)c(Br)c1	none
O=C(/C=C\c1ccccc1)Nc1c2c(nn1-c1cccc(Cl)c1)CSC2	MITF inh 67 | MITF confirm inactive | AlphaScreen intf2 inactive
Cn1cc(-c2ccc3cnc(Nc4ccc(-c5ccc(N6CCOCC6)nc5)cc4)nc3c2Cl)cn1	none
CCOC(=O)c1c(NC(=O)c2cc(-c3cccc(C)c3)nc3ccccc23)sc2c1CCCCCC2	none
COC(=O)C1C(=O)NC(SCC(N)=O)=C(C#N)C1c1ccccc1OC (centres undefined)	none
Cc1ccc(Nc2nc(N3CCOCC3)c3ccccc3n2)cc1Cl	none
CC1NC(=O)NC1CCCCCC(=O)OCC(=O)c1ccccc1 (centres undefined)	MITF inh 115 | MITF confirm 118 | AlphaScreen intf2 100
CC(=O)NC1(c2ccccc2)CCN(C(=O)N2CCOCC2)CC1	MITF inh 82 | MITF confirm inactive | AlphaScreen intf2 inactive
O=C1CCN(C(=O)CNC(=O)CC23CC4CC(CC(C4)C2)C3)CC1	none
O=C(Nc1cccc(Cl)c1Cl)c1ccccc1[N+](=O)[O-]	none
COc1cccc(C(=O)NC(=S)Nc2ccccn2)c1	TEAD-YAP inh 36
